From the supplement of paper PMC10849652
About 7,900 targets were measured; listed, in parts, are those with a hit and a random draw of the rest. About 0.6% of all pairs of compound and target were hits. Values without a mark were called inactive.

Key:
Assay in all cases: log2 fold change, soluble protein after heating vs DMSO (PISA); higher = thermal stabilisation; K562 cells, 10 uM, 30 min; active = over 0.2 and 3.5 SD of the protein, either way, in both replicates (recomputed)
[1] = compound: CS(=O)(=O)c1ccc(-c2cnc(N)c(C(=O)Nc3ccccc3)n2)cc1
Summary of the method: (§1)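 K562 cells (2×10^6 cells/mL) were treated with 10 μM compound for 30 min, and aliquots were heated for 3 min over 48°C-58°C. Pooled aliquots were extracted in PBS with 0.5% NP-40 at 4°C, and the supernatant after 21,000xg for 90 min was measured by TMTpro 16plex LC-MS/MS with channel sums equalised. Reported thermal stability, relative to control samples and from duplicates, is a log2 fold change.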

[2] = compound: C[C@@H](Oc1cc(-c2cnn(C3CCNCC3)c2)cnc1N)c1c(Cl)ccc(F)c1Cl [crizotinib]
Summary of the method: as §1

[3] = compound: C[C@@H]1COCCN1C2=NC(=NC(=C2)C3(CC3)S(=O)(=O)C)C4=C5C=CNC5=CC=C4
Summary of the method: as §1

[4] = compound: C[C@H](C1=CC=C(C=C1)C(=O)NC2=C3C=CNC3=NC=C2)N
Summary of the method: as §1

[5] = compound: C[C@H](Nc1ncnc2nc[nH]c12)c1cc2cccc(Cl)c2c(=O)n1-c1ccccc1 [duvelisib]
Summary of the method: as §1

[6] = compound: Cc1cc(Nc2cc(CN3CCOCC3)c3nc(C)c(Cc4ccc(Cl)cc4F)n3n2)n[nH]1 [gandotinib]
Summary of the method: as §1

[7] = compound: Cc1cc(Nc2cc(N3CCN(C)CC3)nc(Sc3ccc(NC(=O)C4CC4)cc3)n2)n[nH]1 [tozasertib]
Summary of the method: as §1

[8] = compound: Cc1cc(SCc2sc(-c3ccc(C(F)(F)F)cc3)nc2C)ccc1OCC(=O)O
Summary of the method: as §1

[9] = compound: Cc1ccc(-n2nc(C(C)(C)C)cc2NC(=O)Nc2ccc(OCCN3CCOCC3)c3ccccc23)cc1 [doramapimod]
Summary of the method: as §1

[10] = compound: Cc1ccc(C(=O)N(CCCN)[C@@H](c2nc3cc(Cl)ccc3c(=O)n2Cc2ccccc2)C(C)C)cc1 [ispinesib]
Summary of the method: as §1

UniProt Q9HAW4, sequence (Q9HAW4 whole entry, looked up): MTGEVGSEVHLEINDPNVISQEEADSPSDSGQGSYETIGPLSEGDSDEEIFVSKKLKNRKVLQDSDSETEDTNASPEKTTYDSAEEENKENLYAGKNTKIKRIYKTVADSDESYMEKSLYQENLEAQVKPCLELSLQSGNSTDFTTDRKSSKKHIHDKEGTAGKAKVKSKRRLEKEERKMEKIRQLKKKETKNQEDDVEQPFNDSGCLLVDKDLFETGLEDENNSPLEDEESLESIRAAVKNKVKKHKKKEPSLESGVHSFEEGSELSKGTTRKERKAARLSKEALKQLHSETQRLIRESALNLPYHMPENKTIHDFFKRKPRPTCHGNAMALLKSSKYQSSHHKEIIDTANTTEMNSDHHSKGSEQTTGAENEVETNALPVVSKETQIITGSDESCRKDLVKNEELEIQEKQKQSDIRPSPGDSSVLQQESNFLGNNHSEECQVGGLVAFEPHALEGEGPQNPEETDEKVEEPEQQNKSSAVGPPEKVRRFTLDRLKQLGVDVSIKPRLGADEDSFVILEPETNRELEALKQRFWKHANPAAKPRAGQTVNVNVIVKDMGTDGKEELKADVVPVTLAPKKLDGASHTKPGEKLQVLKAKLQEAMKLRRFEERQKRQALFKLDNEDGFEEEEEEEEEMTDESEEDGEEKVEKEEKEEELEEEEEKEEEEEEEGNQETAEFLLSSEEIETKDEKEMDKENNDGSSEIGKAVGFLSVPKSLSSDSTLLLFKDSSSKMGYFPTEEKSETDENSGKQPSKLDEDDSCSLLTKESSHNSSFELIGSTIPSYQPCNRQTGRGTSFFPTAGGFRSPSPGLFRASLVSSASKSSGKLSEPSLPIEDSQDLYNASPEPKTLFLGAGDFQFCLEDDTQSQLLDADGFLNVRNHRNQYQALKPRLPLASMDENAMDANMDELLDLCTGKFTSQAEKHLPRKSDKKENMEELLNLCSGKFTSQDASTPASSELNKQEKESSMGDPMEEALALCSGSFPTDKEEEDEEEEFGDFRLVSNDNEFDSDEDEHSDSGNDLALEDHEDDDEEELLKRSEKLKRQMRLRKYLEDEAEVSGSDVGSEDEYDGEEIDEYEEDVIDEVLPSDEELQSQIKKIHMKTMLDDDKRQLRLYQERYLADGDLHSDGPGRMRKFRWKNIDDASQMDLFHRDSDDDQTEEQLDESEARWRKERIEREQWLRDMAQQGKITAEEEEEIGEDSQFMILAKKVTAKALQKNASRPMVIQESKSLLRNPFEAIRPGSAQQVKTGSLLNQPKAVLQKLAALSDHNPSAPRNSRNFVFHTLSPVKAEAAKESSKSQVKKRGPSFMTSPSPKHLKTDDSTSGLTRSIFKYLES
UniProt P35790, sequence (P35790 whole entry, looked up): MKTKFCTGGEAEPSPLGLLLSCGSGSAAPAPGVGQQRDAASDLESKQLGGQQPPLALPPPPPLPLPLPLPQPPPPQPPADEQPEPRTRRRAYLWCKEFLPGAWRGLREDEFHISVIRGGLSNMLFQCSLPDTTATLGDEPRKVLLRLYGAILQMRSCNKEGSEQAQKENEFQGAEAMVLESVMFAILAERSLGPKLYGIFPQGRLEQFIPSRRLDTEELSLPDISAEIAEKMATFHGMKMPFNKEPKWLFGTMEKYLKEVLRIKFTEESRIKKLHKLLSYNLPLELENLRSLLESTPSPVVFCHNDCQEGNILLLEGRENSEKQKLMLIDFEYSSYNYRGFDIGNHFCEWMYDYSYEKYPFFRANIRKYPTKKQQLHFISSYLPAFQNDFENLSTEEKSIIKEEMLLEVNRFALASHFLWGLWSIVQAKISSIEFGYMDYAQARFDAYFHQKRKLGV
UniProt P35520, sequence (P35520 whole entry, looked up): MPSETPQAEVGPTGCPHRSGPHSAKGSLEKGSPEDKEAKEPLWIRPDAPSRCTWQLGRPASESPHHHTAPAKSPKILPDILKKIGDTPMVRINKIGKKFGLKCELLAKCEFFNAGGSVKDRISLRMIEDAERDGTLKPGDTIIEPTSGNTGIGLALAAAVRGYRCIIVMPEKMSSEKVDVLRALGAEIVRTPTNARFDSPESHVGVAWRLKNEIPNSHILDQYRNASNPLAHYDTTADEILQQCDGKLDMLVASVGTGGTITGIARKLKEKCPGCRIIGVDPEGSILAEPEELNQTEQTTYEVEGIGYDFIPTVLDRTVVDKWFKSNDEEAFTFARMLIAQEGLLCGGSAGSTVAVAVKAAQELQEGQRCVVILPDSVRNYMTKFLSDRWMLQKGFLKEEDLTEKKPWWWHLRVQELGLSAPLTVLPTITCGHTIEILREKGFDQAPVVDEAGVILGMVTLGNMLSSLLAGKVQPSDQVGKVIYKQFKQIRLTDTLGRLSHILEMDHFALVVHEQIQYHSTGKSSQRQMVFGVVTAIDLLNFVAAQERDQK
UniProt Q9BT78, sequence (Q9BT78 whole entry, looked up): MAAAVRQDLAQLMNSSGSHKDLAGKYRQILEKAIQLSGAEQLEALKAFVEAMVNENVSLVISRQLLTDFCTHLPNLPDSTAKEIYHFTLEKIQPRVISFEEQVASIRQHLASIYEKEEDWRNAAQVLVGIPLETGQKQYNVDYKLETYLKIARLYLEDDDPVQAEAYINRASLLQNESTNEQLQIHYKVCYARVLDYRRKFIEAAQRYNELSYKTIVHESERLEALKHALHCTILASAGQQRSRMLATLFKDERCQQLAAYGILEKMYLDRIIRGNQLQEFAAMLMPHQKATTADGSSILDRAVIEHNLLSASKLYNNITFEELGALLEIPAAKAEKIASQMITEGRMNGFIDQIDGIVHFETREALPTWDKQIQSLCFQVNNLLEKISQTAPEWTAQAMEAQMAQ
UniProt Q9NYV4, sequence (Q9NYV4 whole entry, looked up): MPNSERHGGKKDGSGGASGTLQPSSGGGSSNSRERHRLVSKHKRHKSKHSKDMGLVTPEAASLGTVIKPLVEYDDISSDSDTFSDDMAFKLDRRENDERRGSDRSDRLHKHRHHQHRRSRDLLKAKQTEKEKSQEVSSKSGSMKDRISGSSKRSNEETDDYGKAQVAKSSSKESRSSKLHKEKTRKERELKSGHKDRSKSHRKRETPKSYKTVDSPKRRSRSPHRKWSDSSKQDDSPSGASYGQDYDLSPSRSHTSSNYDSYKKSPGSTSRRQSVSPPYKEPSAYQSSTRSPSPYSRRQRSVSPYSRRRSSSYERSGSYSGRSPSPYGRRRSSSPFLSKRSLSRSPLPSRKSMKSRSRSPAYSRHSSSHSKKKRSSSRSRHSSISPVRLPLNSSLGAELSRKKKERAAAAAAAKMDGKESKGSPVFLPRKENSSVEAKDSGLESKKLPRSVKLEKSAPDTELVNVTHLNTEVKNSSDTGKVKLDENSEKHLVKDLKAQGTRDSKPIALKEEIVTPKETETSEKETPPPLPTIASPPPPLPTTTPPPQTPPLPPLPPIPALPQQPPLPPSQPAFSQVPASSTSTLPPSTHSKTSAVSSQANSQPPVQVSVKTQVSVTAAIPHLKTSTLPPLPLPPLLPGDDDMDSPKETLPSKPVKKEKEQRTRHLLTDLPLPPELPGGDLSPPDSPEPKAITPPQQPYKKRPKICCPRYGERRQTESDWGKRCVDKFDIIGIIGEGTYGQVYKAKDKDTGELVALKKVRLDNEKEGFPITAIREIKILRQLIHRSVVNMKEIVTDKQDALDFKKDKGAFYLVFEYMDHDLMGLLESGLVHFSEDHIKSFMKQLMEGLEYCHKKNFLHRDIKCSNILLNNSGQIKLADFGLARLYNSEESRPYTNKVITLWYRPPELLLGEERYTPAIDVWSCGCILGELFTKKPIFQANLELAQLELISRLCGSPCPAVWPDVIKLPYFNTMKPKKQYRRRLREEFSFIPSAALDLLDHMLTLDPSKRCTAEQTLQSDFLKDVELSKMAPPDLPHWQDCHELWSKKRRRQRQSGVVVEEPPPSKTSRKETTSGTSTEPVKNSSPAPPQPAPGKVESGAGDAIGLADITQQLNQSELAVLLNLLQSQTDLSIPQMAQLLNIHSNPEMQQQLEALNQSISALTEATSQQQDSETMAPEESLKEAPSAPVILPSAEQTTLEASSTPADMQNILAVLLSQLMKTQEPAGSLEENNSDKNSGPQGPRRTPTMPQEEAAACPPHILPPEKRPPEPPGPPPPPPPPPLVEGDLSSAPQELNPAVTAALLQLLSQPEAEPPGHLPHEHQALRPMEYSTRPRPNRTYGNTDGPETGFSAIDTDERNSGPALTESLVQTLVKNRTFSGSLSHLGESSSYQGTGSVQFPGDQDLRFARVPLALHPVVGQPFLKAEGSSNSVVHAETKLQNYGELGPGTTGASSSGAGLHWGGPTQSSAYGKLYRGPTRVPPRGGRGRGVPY
UniProt P51798, sequence (P51798 whole entry, looked up): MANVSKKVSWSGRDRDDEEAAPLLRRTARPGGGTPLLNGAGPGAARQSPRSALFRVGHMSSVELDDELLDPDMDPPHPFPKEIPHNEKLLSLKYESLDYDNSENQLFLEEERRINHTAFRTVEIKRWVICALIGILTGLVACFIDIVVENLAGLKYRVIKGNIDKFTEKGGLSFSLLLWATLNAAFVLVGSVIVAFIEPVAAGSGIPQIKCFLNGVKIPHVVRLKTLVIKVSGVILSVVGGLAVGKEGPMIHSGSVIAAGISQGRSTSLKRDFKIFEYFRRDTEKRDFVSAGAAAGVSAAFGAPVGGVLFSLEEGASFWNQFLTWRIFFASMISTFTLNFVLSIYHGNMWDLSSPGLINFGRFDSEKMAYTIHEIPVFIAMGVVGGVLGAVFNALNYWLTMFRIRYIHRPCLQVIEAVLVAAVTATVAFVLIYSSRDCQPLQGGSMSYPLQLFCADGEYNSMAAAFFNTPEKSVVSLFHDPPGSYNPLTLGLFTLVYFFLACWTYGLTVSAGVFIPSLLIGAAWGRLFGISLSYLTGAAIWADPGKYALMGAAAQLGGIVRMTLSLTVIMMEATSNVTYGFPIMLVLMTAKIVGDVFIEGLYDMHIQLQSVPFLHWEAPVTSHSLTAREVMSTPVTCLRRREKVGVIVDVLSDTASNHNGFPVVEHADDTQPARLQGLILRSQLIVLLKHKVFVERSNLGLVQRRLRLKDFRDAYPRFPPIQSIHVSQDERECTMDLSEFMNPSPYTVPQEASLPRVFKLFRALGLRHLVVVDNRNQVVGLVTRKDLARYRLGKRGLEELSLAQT

With CLSPN (UniProt Q9HAW4) the log2 fold change [1] was -0.028, the log2 fold change [2] was 0.039 and the log2 fold change [3] was -0.04. It also gave a log2 fold change [4] of -0.046, a log2 fold change [5] of -0.045 and a log2 fold change [6] of 0.047. The log2 fold change [7] was 0.049, the log2 fold change [8] was -0.104 and the log2 fold change [9] was 0.001. The log2 fold change [10] was 0.107.
CLCN7 (UniProt P51798) was tested, and the log2 fold change [1] was -0.037, the log2 fold change [2] was -0.814 (active) and the log2 fold change [3] was 0.018. The log2 fold change [4] was -0.091, the log2 fold change [5] was -0.089 and the log2 fold change [6] was -0.193. It also gave a log2 fold change [7] of -0.031, a log2 fold change [8] of 0.028 and a log2 fold change [9] of -0.008. The log2 fold change [10] was -0.952 (active).
CD63 (UniProt P08962) showed a log2 fold change [1] of 0.039, a log2 fold change [2] of -0.076 and a log2 fold change [3] of 0.009. The log2 fold change [4] was -0.013, the log2 fold change [5] was 0.014 and the log2 fold change [6] was -0.023. For the same target, the log2 fold change [7] was -0.007, the log2 fold change [8] was -0.022 and the log2 fold change [9] was 0.033. For the same target, the log2 fold change [10] was -0.092.
CBX1 (UniProt P83916) gave a log2 fold change [1] of -0.03, a log2 fold change [2] of 0.001 and a log2 fold change [3] of 0.043. For the same target, the log2 fold change [4] was -0.08, the log2 fold change [5] was -0.006 and the log2 fold change [6] was 0.004. It also gave a log2 fold change [7] of 0.06, a log2 fold change [8] of -0.056 and a log2 fold change [9] of 0.105. It also gave a log2 fold change [10] of 0.04.
Work on CDK1 (UniProt P06493) yielded a log2 fold change [1] of 0.005, a log2 fold change [2] of -0.128 and a log2 fold change [3] of -0.005. It also gave a log2 fold change [4] of -0.019, a log2 fold change [5] of 0.021 and a log2 fold change [6] of -0.171. It also gave a log2 fold change [7] of -0.057, a log2 fold change [8] of 0 and a log2 fold change [9] of -0.031. It also gave a log2 fold change [10] of 0.033.
With CETN3 (UniProt O15182) the log2 fold change [1] was -0.018, the log2 fold change [2] was 0.014 and the log2 fold change [3] was -0.084. It also gave a log2 fold change [4] of -0.071, a log2 fold change [5] of 0.057 and a log2 fold change [6] of 0.094. It also gave a log2 fold change [7] of 0.037, a log2 fold change [8] of -0.094 and a log2 fold change [9] of -0.018. It also gave a log2 fold change [10] of 0.
CHKA (UniProt P35790) was tested, and the log2 fold change [1] was -0.022, the log2 fold change [2] was 0.075 and the log2 fold change [3] was -0.034. The log2 fold change [4] was 0.046, the log2 fold change [5] was -0.002 and the log2 fold change [6] was 0.009. It also gave a log2 fold change [7] of -0.013, a log2 fold change [8] of -0.012 and a log2 fold change [9] of -0.011. The log2 fold change [10] was 0.048.
CDK12 (UniProt Q9NYV4) gave a log2 fold change [1] of -0.056, a log2 fold change [2] of -0.054 and a log2 fold change [3] of -0.362. The log2 fold change [4] was 0.376, the log2 fold change [5] was -0.161 and the log2 fold change [6] was -1.11 (active). The log2 fold change [7] was -0.125, the log2 fold change [8] was 0.051 and the log2 fold change [9] was 0.299. The log2 fold change [10] was 0.
For CLPP (UniProt Q16740), the log2 fold change [1] was 0.05, the log2 fold change [2] was 0.348 (active) and the log2 fold change [3] was 0.058. The log2 fold change [4] was -0.025, the log2 fold change [5] was 0.006 and the log2 fold change [6] was 0.008. It also gave a log2 fold change [7] of -0.02, a log2 fold change [8] of 0.017 and a log2 fold change [9] of 0.003. The log2 fold change [10] was 0.105.
CHD3 isoform 3 (UniProt Q12873) was tested, and the log2 fold change [1] was -0.036, the log2 fold change [2] was -0.128 and the log2 fold change [3] was 0.068. For the same target, the log2 fold change [4] was 0.079, the log2 fold change [5] was 0.01 and the log2 fold change [6] was 0.237. For the same target, the log2 fold change [7] was 0.23, the log2 fold change [8] was 0.14 and the log2 fold change [9] was 0.026. For the same target, the log2 fold change [10] was -0.193.
In the case of CBS (UniProt P35520), the log2 fold change [1] is reported as -0.024, the log2 fold change [2] is reported as 0.044 and the log2 fold change [3] is reported as 0.023. It also gave a log2 fold change [4] of -0.054, a log2 fold change [5] of 0.027 and a log2 fold change [6] of -0.033. The log2 fold change [7] was -0.032, the log2 fold change [8] was -0.031 and the log2 fold change [9] was -0.076. It also gave a log2 fold change [10] of -0.019.
CLTB (UniProt P09497) showed a log2 fold change [1] of -0.058, a log2 fold change [2] of 0.007 and a log2 fold change [3] of -0.004. The log2 fold change [4] was -0.047, the log2 fold change [5] was -0.035 and the log2 fold change [6] was 0.026. The log2 fold change [7] was -0.011, the log2 fold change [8] was -0.056 and the log2 fold change [9] was -0.012. It also gave a log2 fold change [10] of 0.085.
In the case of CRYM-AS1 (UniProt A6NIL9), the log2 fold change [1] is reported as 0.2, the log2 fold change [2] is reported as -0.077 and the log2 fold change [3] is reported as -0.132. It also gave a log2 fold change [4] of -0.08, a log2 fold change [5] of -0.035 and a log2 fold change [6] of -0.299. It also gave a log2 fold change [7] of -0.079, a log2 fold change [8] of -0.024 and a log2 fold change [9] of -0.144. The log2 fold change [10] was 0.022.
In the case of COX17 (UniProt Q14061), the log2 fold change [1] is reported as 0.026, the log2 fold change [2] is reported as 0.164 and the log2 fold change [3] is reported as 0.206. The log2 fold change [4] was -0.072, the log2 fold change [5] was 0.256 and the log2 fold change [6] was -0.11. It also gave a log2 fold change [7] of 0.005, a log2 fold change [8] of -0.021 and a log2 fold change [9] of -0.037. The log2 fold change [10] was 0.137.
COPS4 (UniProt Q9BT78) gave a log2 fold change [1] of -0.01, a log2 fold change [2] of 0.112 and a log2 fold change [3] of 0.064. The log2 fold change [4] was -0.064, the log2 fold change [5] was 0.029 and the log2 fold change [6] was 0.022. The log2 fold change [7] was 0.036, the log2 fold change [8] was 0.002 and the log2 fold change [9] was -0.014. For the same target, the log2 fold change [10] was 0.086.
